Laboratory results: PubChem BioAssay (Tox21)
Records with an inconclusive call do not appear. Unmarked numbers belong to inactive results. Calls follow the shape of the full dose curve.

Test: qHTS assay to identify small molecule agonists of the endoplasmic reticulum stress response signaling pathway - cell viability counter screen (AID 1159517);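 also: HeLa cells carrying an ER stress response element beta-lactamase reporter; nearly all actives have a fitted effect of over 50% in size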
Settings: ESRE-bla HeLa viability, CellTiter-Glo luminescence, 5 h; series mostly up to 61 µM; activity change, negative = cytotoxicity: at the top concentration
In short: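 ESRE-bla HeLa cells, 1,500 per well, seeded overnight then treated with compounds for 5 hr at 37 C. After the beta-lactamase read, viability in the same wells is measured by CellTiter-Glo luminescence after 30 min at room temperature.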
% is scaled to controls: 0 for no effect and ±100 for the full control effect.

First: Cc1cccc(C)c1NC(=O)CC12CCCN1CCC2
Second: CC[N+](CC)(CC(=O)Nc1c(C)cccc1C)Cc1ccccc1 (tested in a mixture with another compound)
The “activity change, negative = cytotoxicity” value of the first is lower: -5.91% for the first, -1.02% for the second.

Compared with `C[C@@H]1C[C@H]2[C@@H]3C[C@H](F)C4=CC(=O)C(Cl)=C[C@]4(C)[C@@]3(F)[C@@H](O)C[C@]2(C)[C@@]1(O)C(=O)CO`, `C[C@H]1C[C@H]2[C@@H]3CCC4=CC(=O)C=C[C@]4(C)[C@H]3C(=O)C[C@]2(C)[C@@]1(O)C(=O)CO` is lower in “activity change, negative = cytotoxicity” value: 1.6% for the first, -0.675% for the second.

Compared with `CO[Si](C)(OC)c1ccccc1`, `Cc1coc2ccccc2c1=O` is lower in “activity change, negative = cytotoxicity” value: 2.84% for the first, 2.25% for the second.

First: CC(C)[C@H]1CC[C@@H](C)CC1=O
Second: CC(=O)C1CCCCC1=O (stereo not drawn)
The “activity change, negative = cytotoxicity” value of the first is higher: 13.6% for the first, 2.76% for the second.

Going from `Cc1nc(C2CCCCC2)c(-c2ccc(S(N)(=O)=O)c(F)c2)o1` to `Cc1ccnc(NS(=O)(=O)c2ccc(N)cc2)n1`, the “activity change, negative = cytotoxicity” value rises from -4.04% to -0.802%.

Compared with `CCOC(=O)COC(=O)c1ccccc1C(=O)OCC`, `CCOC(=O)c1cnc2c(cnn2CC)c1NN=C(C)C` is higher in “activity change, negative = cytotoxicity” value: -1.07% for the first, -0.0107% for the second.

Compared with `CC(=O)c1ccc2ccccc2c1`, `O=S(=O)(O)c1cccc2ccccc12` is higher in “activity change, negative = cytotoxicity” value: 5.98% for the first, 9.58% for the second.

Compared with `COc1ccc2cc1Oc1cc3c(cc1OC)CC[N+](C)(C)[C@H]3Cc1ccc(cc1)Oc1c(OC)c(OC)cc3c1[C@@H](C2)[N+](C)(C)CC3`, `CN1CCC(=C2c3ccccc3CCc3cccnc32)CC1` is higher in “activity change, negative = cytotoxicity” value: -19.9% for the first, 3.31% for the second.

First: C1CCC2(CCCCO2)OC1
Second: c1ccc2sc(SN3CCOCC3)nc2c1
The “activity change, negative = cytotoxicity” value of the first is lower: -0.999% for the first, 21.3% for the second.

Going from `CC1=NN(c2cc(S(=O)(=O)O)ccc2Cl)C(=O)C1N=Nc1ccccc1` (stereo not drawn) to `NC(=O)N1c2ccccc2CC(=O)c2ccccc21`, the “activity change, negative = cytotoxicity” value rises from -1.15% to 12.2%.

First: O=S(=O)(O)c1cccc(S(=O)(=O)O)c1
Second: O=C(O)Cc1csc(-c2ccc(Cl)cc2)n1
The “activity change, negative = cytotoxicity” value of the first is higher: 19.8% for the first, 1.19% for the second.

Compared with `Nc1ccncc1N`, `CCCc1ncc(C[n+]2ccccc2C)c(N)n1` is higher in “activity change, negative = cytotoxicity” value: -0.652% for the first, 9.8% for the second.

Going from `CCN(Cc1ccccc1)c1ccccc1` to `CCCCc1nc(Cl)c(CO)n1Cc1ccc(-c2ccccc2-c2nn[nH]n2)cc1`, the “activity change, negative = cytotoxicity” value rises from -15.4% to 3.68%.

Compared with `CN(C)CCCN(C)CCCN(C)C`, `CCCCCC(C)N` (stereo not drawn) is higher in “activity change, negative = cytotoxicity” value: 1.26% for the first, 7.52% for the second.

First: CCCCCCCCCCCCCCCCCCO
Second: Nc1ccn([C@@H]2O[C@H](CO)[C@@H](O)[C@@H]2O)c(=O)n1
The “activity change, negative = cytotoxicity” value of the first is higher: 1.04% for the first, -7.57% for the second.

Compared with `COc1cc(-c2ccc(=O)[nH]n2)ccc1OC(F)F`, `Clc1cc(Cl)c(Cl)nc1Cl` is lower in “activity change, negative = cytotoxicity” value: 19.7% for the first, -1.38% for the second.

With `CC(CC=O)CC(C)(C)C` (stereo not drawn) the “activity change, negative = cytotoxicity” value was 3.26%.

Compared with `C=CC(=O)OCCCl`, `CCN(C=O)CC` is higher in “activity change, negative = cytotoxicity” value: -17.6% [at 78.8 µM] for the first, 0.343% [at 78.8 µM] for the second.

Compared with `O=C(CO)[C@@H](O)[C@H](O)[C@H](O)CO`, `CCNS(=O)(=O)c1ccc(C)cc1` is higher in “activity change, negative = cytotoxicity” value: -23.7% [at 78.8 µM] for the first, 3.02% [at 78.8 µM] for the second.

With `C[N+]1(CC2COC(c3ccccc3)(c3ccccc3)O2)CCCCC1` (stereo not drawn) the “activity change, negative = cytotoxicity” value was -2.7% [at 28.5 µM].
